# Experimental data: PubChem BioAssay (Tox21)
# Activity calls are given as the source filed them. Entries that show only a call come without a potency. The call rests on the fitted dose curve; in most records, active means well fitted activation curve with a large enough effect in the repeat runs; inconclusive means weak or mixed curves; inactive means flat fitted curve, though single readings scatter.
# Experiment: A CellTox Green Cytotoxicity Assay to monitor cytotoxicity in HEK293 cells - 0 hour (AID 1224869); further: nearly all actives have a fitted effect of over 50% in size
# Conditions: CellTox Green fluorescence; series mostly up to 76.8 µM
# Description: National Center for Advancing Translational Sciences [NCATS]
# NIH Chemical Genomics Center [NCGC]
# U.S. Environmental Protection Agency [EPA]
# National Institutes of Environmental Health Sciences [NIEHS]
# National Toxicology Program [NTP]
# Cell-based models are critical for drug discovery. Determining the natural cytotoxic effects resulting from test compounds is an essential research activity. A CellTox Green Cytotoxicity Assay to monitor cytotoxicity in real time of continues cell culture during 40 hours of the compound treatment was used to screen Tox21 10K library compounds in Hek293 cells. CellTox Green Cytotoxicity Assay is a nonlytic, homogeneous, biofluorescent method to measure cytotoxicity in cell culture after experimental manipulation. The assay system uses a proprietary asymmetric cyanine dye that is excluded from viable cells but preferentially stains the dead cell's DNA. […] Viable cells produce no appreciable increases in fluorescence. Therefore, the fluorescence signal produced by the binding interaction with dead cell DNA is proportional to cytotoxicity.
# The mixture of Hek293 cell suspension and reagents were dispensed at 600cells/6 ul/well in 1536-well tissue culture treated black solid bottom plates using a Multidrop dispenser. After the assay plates were incubated at a 37 C/5% CO2 incubator for 5 hours, 23 nL of compounds dissolved in DMSO, positive and negative controls was transferred to the assay plate by a pintool work station. The plates were incubated at 37 C for 40 hours. The fluorescence intensity were measured at 0h, 8h, 16h, 24h, 32h and 40h time points using ViewLux plate reader during compound treatment.
row,Compound,Potency
1,C=CC(C)(CCC=C(C)C)OC(=O)CC(C)C (stereo not given),inactive
2,CC(C)(O)c1ccc(CNC(=O)c2cccnc2Oc2ccc3nonc3c2)cc1,inactive
3,CCCCCCCCC(CCCCCC)C(=O)O (stereo not given),inactive
4,CCOc1ccc(Cc2nccc3cc(OCC)c(OCC)cc23)cc1OCC,inactive
5,O=C(OCC(O)CO)c1ccccc1Nc1ccnc2cc(Cl)ccc12 (stereo not given),inactive
6,Oc1cccc(O)c1O,inactive
7,CO[C@]1(NC(=O)CSC(F)F)C(=O)N2C(C(=O)O)=C(CSc3nnnn3CCO)CO[C@H]21,inactive
8,Cc1cscn1,inactive
9,Cc1cc(C)cc(N)c1,inactive
10,C[C@@H](O[C@H]1OCCN(Cc2n[nH]c(=O)[nH]2)[C@H]1c1ccc(F)cc1)c1cc(C(F)(F)F)cc(C(F)(F)F)c1,inactive
11,CCC(=O)C1CC(C(C)C)CC=C1C (stereo not given),inactive
12,CCC(OCCCOC)OC(C)=O (stereo not given),inactive
13,CN(C)CCC=C1c2ccccc2C=Cc2ccccc21,inactive
14,CCCCCCCCOc1ccc(C(=O)O)cc1,inactive
15,CC(=O)c1cc2ccccc2s1,inactive
16,Cc1cccc(O)c1N,inactive
17,O=c1c(O)c(-c2ccc(O)cc2)oc2cc(O)cc(O)c12,inactive
18,CN1C(=O)OC(C)(C)C1=O,inactive
19,CC(C)(c1ccccc1)c1ccccc1,inactive
20,CCCCCCCC/C=C\CCCCCCCCO,inactive

row,Compound,Potency
1,Cc1ccc(Cl)c(Nc2ccccc2C(=O)O)c1Cl,inactive
2,NC(=O)c1ccncc1,inactive
3,CC(=O)Nc1cc(S(=O)(=O)O)cc2cc(S(=O)(=O)O)c(N=Nc3ccccc3)c(O)c12,inactive
4,CN(C)CCN1C(=O)c2ccccc2N(C)c2ccccc21,inactive
5,CC(CCC(=O)O)C(=O)O (stereo not given),inactive
6,Oc1cccc(Nc2ccccc2)c1,inactive
7,CC(=O)OCCN(CCOC(C)=O)c1ccc(N=Nc2ccc([N+](=O)[O-])cc2C#N)cc1,inactive
8,CC(C)(C)CC(=O)OCC(=O)[C@@]1(O)CC[C@H]2[C@@H]3CCC4=CC(=O)C=C[C@]4(C)[C@H]3[C@@H](O)C[C@@]21C,inactive
9,c1csc(SSc2cccs2)c1,inactive
10,Cc1cccc(N(C)C(=S)Oc2ccc3c(c2)CCC3)c1,inactive
11,C=CC(=O)[O-].C=CC(=O)[O-].[Zn+2],inactive
12,CN(C(=O)CN(CCO)CC(=O)N(C)C(C)(C)Cc1ccccc1)C(C)(C)Cc1ccccc1,inactive
13,CC(C)Nc1cccnc1N1CCN(C(=O)c2cc3cc(NS(C)(=O)=O)ccc3[nH]2)CC1,inactive
14,C=C(C)CCCC(C)CCO (stereo not given),inactive
15,CCOc1ccccc1O[C@H](c1ccccc1)[C@H]1CNCCO1,inactive
16,FC(F)(F)c1ccccc1Cl,inactive
17,CC(C)COCC(CN(Cc1ccccc1)c1ccccc1)N1CCCC1 (stereo not given),inactive
18,O=C1NCCN1CCO,inactive
19,CC(C)C(O)(c1ccc(OC(F)(F)F)cc1)c1cncnc1 (stereo not given),inactive
20,O=C(O)c1ccc(OCCCOc2ccc(C(=O)O)cc2)cc1,inactive
